Results filed as inconclusive are left out. Calls of active or inactive are those of the source. How the source made its calls: active means hit-call score of the fitted dose curve at least 0.9, where 1 is the maximum; inconclusive means response in the unintended direction; inactive means score below 0.9.
Experiments:
[1] = molecular target: Estrogen receptor (Homo sapiens) + Estrogen receptor beta (Homo sapiens) (UniProt P03372+Q92731); assay: OT_ER_ERaERb_1440: Odyssey Thera (OT) 24-hour HEK293T Protein-Complementation Assay for Estrogen Receptor-alpha/-beta Homodimer (AID 2283356);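 further: heteromer of ER alpha and ER beta binding domains; hits raise reporter fluorescence and both agonists and antagonists give an increase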
Sequence of Estrogen receptor (Homo sapiens) + Estrogen receptor beta (Homo sapiens) (P03372 whole entry, looked up, the tested form may be a part): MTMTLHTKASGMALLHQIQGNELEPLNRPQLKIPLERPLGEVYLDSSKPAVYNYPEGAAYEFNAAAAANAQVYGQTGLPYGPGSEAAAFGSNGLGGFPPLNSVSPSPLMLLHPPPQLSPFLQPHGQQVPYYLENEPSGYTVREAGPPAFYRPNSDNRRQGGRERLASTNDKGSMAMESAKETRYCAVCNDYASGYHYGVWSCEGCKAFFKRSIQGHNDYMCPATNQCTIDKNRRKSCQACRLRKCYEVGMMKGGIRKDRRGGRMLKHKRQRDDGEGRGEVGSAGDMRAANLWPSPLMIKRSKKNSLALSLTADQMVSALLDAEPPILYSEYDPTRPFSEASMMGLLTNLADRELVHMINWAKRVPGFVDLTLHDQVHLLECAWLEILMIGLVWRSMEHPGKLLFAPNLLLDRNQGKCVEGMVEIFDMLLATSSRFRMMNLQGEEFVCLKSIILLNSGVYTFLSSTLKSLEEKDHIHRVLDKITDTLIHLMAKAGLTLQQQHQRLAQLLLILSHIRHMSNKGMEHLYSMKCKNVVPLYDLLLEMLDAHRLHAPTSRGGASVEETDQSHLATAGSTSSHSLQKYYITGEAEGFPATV
Sequence of Estrogen receptor (Homo sapiens) + Estrogen receptor beta (Homo sapiens) (Q92731 whole entry, looked up, the tested form may be a part): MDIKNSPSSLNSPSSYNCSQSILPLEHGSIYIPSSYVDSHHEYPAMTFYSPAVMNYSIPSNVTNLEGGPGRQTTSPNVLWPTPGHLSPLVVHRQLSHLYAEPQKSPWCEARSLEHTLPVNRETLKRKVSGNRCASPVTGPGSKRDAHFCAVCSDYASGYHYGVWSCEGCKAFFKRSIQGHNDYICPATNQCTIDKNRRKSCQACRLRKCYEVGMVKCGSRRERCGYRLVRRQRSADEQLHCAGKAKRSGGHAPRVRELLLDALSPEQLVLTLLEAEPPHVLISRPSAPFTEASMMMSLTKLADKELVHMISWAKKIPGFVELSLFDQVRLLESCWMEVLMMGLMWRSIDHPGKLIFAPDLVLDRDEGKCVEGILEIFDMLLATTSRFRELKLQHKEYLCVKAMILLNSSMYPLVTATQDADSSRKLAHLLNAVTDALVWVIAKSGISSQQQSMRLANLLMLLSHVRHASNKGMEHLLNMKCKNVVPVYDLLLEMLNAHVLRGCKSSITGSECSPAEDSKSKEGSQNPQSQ
In short: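 HEK293T cells stably expressing a PCA pair of ERα LBD (aa 310-547) and ERβ LBD (aa 263-489) were dosed for 24 h. Fluorescence intensity increase versus DMSO vehicle was fitted as gain-of-signal.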

[2] = molecular target: Estrogen receptor beta (Homo sapiens) (UniProt Q92731); assay: OT_ER_ERbERb_0480: Odyssey Thera (OT) 8-hour HEK293T Protein-Complementation Assay for Estrogen Receptor-beta/-beta Homodimer (AID 2283357);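 further: active means signal gain over DMSO baseline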
Sequence of Estrogen receptor beta (Homo sapiens) (Q92731 whole entry, looked up, the tested form may be a part): as above
In short: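 Fluorescence intensity, nuclear for agonists and nuclear plus cytoplasmic for antagonists, was quantified by laser scanning cytometry versus vehicle after 8 h treatment. The cells were HEK293T stably carrying ER beta LBD fragment-complementation partners.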

[3] = molecular target: Retinoic acid receptor alpha (Homo sapiens) (UniProt P10276); assay: NVS_NR_hRAR_Antagonist: NovaScreen (NVS) Nuclear Receptor Binding Assay for human Retinoic Acid Alpha Receptor Antagonism (RAR) (AID 2283358)
Sequence of Retinoic acid receptor alpha (Homo sapiens) (P10276 whole entry, looked up): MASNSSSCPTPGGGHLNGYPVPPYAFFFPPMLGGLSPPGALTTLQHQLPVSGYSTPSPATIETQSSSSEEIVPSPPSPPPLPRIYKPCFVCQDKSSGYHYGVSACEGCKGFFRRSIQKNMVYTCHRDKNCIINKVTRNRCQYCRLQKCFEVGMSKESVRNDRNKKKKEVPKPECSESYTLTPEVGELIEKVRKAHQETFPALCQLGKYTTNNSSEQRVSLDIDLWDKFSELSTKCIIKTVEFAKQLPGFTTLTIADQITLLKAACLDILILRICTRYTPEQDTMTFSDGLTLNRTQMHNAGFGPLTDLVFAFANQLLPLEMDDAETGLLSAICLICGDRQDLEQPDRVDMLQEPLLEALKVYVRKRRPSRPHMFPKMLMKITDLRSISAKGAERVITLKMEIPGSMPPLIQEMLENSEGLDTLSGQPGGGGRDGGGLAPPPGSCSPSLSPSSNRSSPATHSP
In short: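 Cell-free TR-FRET binding assay with extracted human RARalpha in antagonist mode, read 2 h after dosing. Loss of signal was fitted relative to DMSO; the primary screen used 25 uM in duplicate, with concentration series on follow-up.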

[4] = system: guinea pig Dopamine Transporter (DAT), gene 100714898; assay: NVS_TR_gDAT: NovaScreen (NVS) Transporter Assay for guinea pig Dopamine Transporter (DAT) (AID 2283369);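 further: active compounds lower bound radioligand signal relative to DMSO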
In short: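 Guinea pig striatal membranes; radioligand displacement measured by filter-based scintillation counting 2 h after dosing. Initial duplicate screen at 25 uM, then concentration-response up to 50 uM for hits; loss of signal versus DMSO baseline.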

[5] = molecular target: human Dopamine Transporter (DAT), SLC6A3 (gene 6531) (UniProt Q01959); assay: NVS_TR_hDAT: NovaScreen (NVS) Transporter Assay for human Dopamine Transporter (DAT) (AID 2283374);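 further: activity means loss of bound radioligand signal relative to DMSO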
Sequence of human Dopamine Transporter (DAT), SLC6A3 (gene 6531) (Q01959 whole entry, looked up): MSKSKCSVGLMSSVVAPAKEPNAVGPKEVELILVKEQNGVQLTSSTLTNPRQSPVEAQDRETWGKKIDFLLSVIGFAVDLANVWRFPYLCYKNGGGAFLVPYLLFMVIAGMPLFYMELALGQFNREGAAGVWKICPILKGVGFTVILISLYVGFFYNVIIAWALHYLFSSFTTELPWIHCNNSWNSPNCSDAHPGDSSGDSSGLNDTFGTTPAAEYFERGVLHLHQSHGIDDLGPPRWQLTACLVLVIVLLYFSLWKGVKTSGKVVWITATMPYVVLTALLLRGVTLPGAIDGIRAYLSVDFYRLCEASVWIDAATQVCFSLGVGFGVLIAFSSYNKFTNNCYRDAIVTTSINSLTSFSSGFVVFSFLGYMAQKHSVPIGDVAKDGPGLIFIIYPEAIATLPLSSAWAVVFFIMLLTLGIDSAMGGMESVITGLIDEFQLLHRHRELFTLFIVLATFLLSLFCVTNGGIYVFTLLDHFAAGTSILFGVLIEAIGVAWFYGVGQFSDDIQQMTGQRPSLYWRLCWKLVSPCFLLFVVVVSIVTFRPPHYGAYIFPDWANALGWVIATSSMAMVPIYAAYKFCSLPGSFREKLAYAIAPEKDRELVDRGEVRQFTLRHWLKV
In short: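 Cell-free radioligand displacement binding at human DAT, 1 h after dosing, with filtration and scintillation counting. Primary screen in duplicate at 25 uM, actives then in concentration series. Loss of bound signal versus DMSO scored.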

PGR (gene 5241) = PGR (gene 5241) (UniProt P06401); assay: NVS_NR_hPR: NovaScreen (NVS) Nuclear Receptor Binding Assay for human Progestron Receptor (PR) (AID 2283360);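 further: active means loss of bound radioligand signal versus DMSO baseline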
Sequence of PGR (gene 5241) (P06401 whole entry, looked up): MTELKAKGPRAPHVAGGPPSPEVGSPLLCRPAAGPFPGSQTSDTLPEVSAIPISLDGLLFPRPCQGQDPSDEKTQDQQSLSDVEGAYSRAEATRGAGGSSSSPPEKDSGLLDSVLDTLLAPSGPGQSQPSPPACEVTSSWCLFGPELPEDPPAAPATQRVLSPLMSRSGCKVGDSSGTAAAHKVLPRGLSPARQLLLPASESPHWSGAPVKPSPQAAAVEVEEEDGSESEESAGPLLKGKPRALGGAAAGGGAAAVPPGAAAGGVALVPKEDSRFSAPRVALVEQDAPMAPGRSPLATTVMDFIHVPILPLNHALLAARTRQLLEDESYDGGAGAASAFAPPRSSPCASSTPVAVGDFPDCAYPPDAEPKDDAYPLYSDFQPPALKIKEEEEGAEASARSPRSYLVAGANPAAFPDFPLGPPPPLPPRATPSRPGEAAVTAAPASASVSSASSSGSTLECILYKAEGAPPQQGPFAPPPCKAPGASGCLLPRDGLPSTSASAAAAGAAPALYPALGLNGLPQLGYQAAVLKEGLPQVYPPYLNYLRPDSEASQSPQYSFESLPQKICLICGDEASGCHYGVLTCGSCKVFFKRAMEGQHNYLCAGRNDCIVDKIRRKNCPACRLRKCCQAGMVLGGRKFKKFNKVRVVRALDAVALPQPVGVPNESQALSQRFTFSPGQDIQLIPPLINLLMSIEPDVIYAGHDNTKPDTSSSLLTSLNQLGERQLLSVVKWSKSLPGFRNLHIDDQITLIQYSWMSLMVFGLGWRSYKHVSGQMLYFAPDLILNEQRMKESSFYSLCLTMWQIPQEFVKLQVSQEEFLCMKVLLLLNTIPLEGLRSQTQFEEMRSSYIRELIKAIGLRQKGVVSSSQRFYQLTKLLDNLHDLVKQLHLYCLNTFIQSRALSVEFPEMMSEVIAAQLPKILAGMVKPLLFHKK
In short: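 Radioligand competition binding on receptor extracted from T47D cells, read by scintillation counting 18 h after dosing. Loss of signal versus DMSO; primary screen in duplicate at 25 uM, actives followed in concentration series.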

[6] = molecular target: human Thyroid Receptor Alpha (TRa), THRA (gene 7067) (UniProt P10827); assay: NVS_NR_hTRa_Antagonist: NovaScreen (NVS) Nuclear Receptor Binding Assay for human Thyroid Receptor Alpha Antagonism (TRa) (AID 2283362);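 further: activity is loss of signal relative to DMSO baseline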
Sequence of human Thyroid Receptor Alpha (TRa), THRA (gene 7067) (P10827 whole entry, looked up): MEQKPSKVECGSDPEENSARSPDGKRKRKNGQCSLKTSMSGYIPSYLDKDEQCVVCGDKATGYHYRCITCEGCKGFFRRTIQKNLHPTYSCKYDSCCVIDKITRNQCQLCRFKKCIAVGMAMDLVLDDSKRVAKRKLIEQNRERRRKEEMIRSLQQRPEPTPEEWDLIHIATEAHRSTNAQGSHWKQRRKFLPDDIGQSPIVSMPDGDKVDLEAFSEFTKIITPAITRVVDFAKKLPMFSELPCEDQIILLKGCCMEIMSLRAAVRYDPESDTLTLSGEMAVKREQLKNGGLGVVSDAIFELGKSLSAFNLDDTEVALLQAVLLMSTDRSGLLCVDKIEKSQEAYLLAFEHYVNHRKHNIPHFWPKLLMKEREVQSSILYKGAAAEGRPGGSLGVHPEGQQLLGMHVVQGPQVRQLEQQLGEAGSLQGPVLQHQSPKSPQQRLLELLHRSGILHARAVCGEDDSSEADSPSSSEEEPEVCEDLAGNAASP
In short: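 Cell-free binding assay on extracted receptor protein, read 1 h after chemical dosing by AlphaLISA chemiluminescence; loss of signal relative to DMSO baseline marks antagonism. Primary screen ran in duplicate at 25 uM, with concentration series for actives.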

[7] = molecular target: Glucocorticoid receptor (Homo sapiens) (UniProt P04150); assay: NVS_NR_hGR: NovaScreen (NVS) Nuclear Receptor Binding Assay for human Glucocorticoid Receptor (GR) (AID 2283363);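 on AC50: activity is loss of specific radioligand binding signal relative to DMSO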
Sequence of Glucocorticoid receptor (Homo sapiens) (P04150 whole entry, looked up): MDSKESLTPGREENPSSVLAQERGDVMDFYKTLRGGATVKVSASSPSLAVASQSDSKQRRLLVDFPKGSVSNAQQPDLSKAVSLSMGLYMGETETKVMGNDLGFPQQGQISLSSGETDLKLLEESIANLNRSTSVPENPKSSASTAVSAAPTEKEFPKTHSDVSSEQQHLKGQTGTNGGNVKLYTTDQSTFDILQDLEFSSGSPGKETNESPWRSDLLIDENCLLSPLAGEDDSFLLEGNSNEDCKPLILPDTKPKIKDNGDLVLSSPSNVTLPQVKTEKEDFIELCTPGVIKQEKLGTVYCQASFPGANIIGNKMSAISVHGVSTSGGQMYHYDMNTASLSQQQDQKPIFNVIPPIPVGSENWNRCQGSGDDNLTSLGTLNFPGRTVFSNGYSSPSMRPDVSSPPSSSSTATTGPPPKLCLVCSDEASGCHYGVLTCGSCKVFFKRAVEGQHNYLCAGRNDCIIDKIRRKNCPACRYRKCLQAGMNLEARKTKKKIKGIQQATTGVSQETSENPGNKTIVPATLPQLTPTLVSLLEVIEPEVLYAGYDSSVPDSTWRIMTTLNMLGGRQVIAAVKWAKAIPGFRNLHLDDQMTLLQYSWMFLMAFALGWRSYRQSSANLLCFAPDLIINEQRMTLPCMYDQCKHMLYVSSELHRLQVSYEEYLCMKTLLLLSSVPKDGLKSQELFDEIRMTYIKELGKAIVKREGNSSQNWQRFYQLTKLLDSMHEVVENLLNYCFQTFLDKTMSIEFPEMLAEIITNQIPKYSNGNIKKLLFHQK
In short: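 Cell-free radioligand displacement assay on extracted human GR, read 16 h after dosing by filter-based scintillation counting. Screened in duplicate at 25 uM, then concentration series for actives; loss of signal versus DMSO baseline.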

[8] = molecular target: guinea pig Sigma Receptor, Non-selective Binding, SIGMAR1 (gene 100135589) (UniProt Q60492); assay: NVS_OR_gSIGMA_NonSelective: NovaScreen (NVS) Nuclear Receptor Binding Assay for guinea pig Sigma Receptor, Non-selective Binding (AID 2283367)
In short: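 Radioligand displacement on guinea pig brain membranes, read by filter-based scintillation counting 1 h after dosing. Loss of signal versus DMSO; initial duplicate single-point screen at 25 uM, actives followed in concentration series.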

[9] = molecular target: Peroxisome proliferator-activated receptor gamma (Homo sapiens) (UniProt P37231); assay: NVS_NR_hPPARg: NovaScreen (NVS) Nuclear Receptor Binding Assay for human Peroxisome Proliferator-activated Receptor gamma (PPARg) (AID 2283370)
Sequence of Peroxisome proliferator-activated receptor gamma (Homo sapiens) (P37231 whole entry, looked up): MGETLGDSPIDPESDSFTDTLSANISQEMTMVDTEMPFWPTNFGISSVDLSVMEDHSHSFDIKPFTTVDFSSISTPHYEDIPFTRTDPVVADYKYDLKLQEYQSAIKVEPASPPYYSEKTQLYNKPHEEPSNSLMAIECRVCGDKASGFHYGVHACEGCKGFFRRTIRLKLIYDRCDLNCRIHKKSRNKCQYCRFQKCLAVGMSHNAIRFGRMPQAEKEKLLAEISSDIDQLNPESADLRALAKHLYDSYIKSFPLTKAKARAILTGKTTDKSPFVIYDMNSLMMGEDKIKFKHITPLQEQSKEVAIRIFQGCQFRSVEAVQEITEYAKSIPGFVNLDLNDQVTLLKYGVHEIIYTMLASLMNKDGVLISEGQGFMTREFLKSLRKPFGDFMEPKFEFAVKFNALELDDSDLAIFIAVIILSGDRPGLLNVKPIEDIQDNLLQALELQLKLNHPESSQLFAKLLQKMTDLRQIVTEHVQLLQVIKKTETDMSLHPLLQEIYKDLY
In short: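 Cell-free binding to extracted PPARg protein, read by fluorescence polarization 2 h after dosing; loss of signal relative to DMSO baseline marks displacement. Primary screen in duplicate at 25 uM, actives retested in concentration series.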

[10] = molecular target: human Serotonin Transporter (SERT), SLC6A4 (gene 6532) (UniProt P31645); assay: NVS_TR_hSERT: NovaScreen (NVS) Transporter Assay for human Serotonin Transporter (SERT) (AID 2283372)
In short: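 Radioligand binding to native SERT in human platelet membranes, read by filter-based scintillation counting 1 h after dosing. Primary screen in duplicate at 25 uM; actives followed up in concentration series; loss of signal versus DMSO baseline.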

[11] = molecular target: rat Serotonin Transporter (SERT), Slc6a4 (gene 25553) (UniProt P31652); assay: NVS_TR_rSERT: NovaScreen (NVS) Transporter Assay for rat Serotonin Transporter (SERT) (AID 2283375)
In short: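 Rat forebrain membranes were incubated with test chemical for 1 hour; radioligand binding to SERT was measured by filter-based scintillation counting. Primary screen ran in duplicate at 25 uM, with actives followed up in concentration series; DMSO served as negative control.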

[12] = molecular target: human Peroxisome Proliferator-activated Receptor alpha (PPARa), PPARA (gene 5465) (UniProt Q07869); assay: NVS_NR_hPPARa: NovaScreen (NVS) Nuclear Receptor Binding Assay for human Peroxisome Proliferator-activated Receptor alpha (PPARa) (AID 2283359);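 further: activity means loss of TR-FRET signal versus DMSO baseline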
In short: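 Cell-free TR-FRET binding assay with extracted PPARα protein, read 1 h after dosing. Primary screen in duplicate at 25 uM, with actives retested in concentration series. Loss of signal versus DMSO.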

[13] = molecular target: Nuclear receptor subfamily 1 group I member 2 (Homo sapiens) (UniProt O75469); assay: NVS_NR_hPXR: NovaScreen (NVS) Nuclear Receptor Binding Assay for human Pregnane X Receptor (PXR) (AID 2283365);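 further: a drop in FRET signal versus DMSO baseline means the compound binds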
In short: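 Cell-free binding assay with extracted human PXR protein, read by TR-FRET 2 h after dosing; loss of signal relative to DMSO baseline indicates binding. Primary screen at 25 uM in duplicate, actives retested in concentration series.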

[14] = molecular target: human Norepinephrine Transporter (NET), SLC6A2 (gene 6530) (UniProt P23975); assay: NVS_TR_hNET: NovaScreen (NVS) Transporter Assay for human Norepinephrine Transporter (NET) (AID 2283377);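 further: displacement of radioligand from human NET seen as loss of scintillation signal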
In short: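 Cell-free radioligand binding using CHO-derived membrane protein expressing human NET, read by filter scintillation counting 1 h after dosing; loss of signal vs DMSO. Initial duplicate screen at 25 uM, actives retested in concentration series.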

Measured: AC50

CCOc1cc(C(C)(C)C)ccc1C1COC(c2c(F)cccc2F)=N1 (stereo unspecified)
inactive: [1] | [2] | [3] | [4] | [5]

COP(=S)(OC)Oc1ccc([N+](=O)[O-])c(C)c1
inactive: [1] | [2] | [6]
active: PGR (gene 5241) 4.97 µM | [7] 9.62 µM | [8] 3.93 µM | [9] 3.38 µM | [10] 1.99 µM | [5] 4.96 µM | [11] 3.37 µM

CC(C)N1C(=O)N(c2ccccc2)CSC1=NC(C)(C)C
active: [2] 21.1 µM
inactive: [1]

CCOC(=O)C(C)OC(=O)c1cc(Oc2ccc(C(F)(F)F)cc2Cl)ccc1[N+](=O)[O-] (stereo unspecified)
active: [5] 7.94 µM
not listed: [13] | [14]
inactive: all other assays above

CCC(C)n1c(=O)[nH]c(C)c(Br)c1=O (stereo unspecified)
inactive: [1]

COC(=O)NC(=S)Nc1ccccc1NC(=S)NC(=O)OC
inactive: [1] | [2]

OC(c1ccc(Cl)cc1)(c1ccc(Cl)cc1)C(Cl)(Cl)Cl
inactive: [3] | [6] | [4]
active: [1] 11.9 µM | [2] 12 µM | [7] 6.9 µM | [5] 8.54 µM

Cc1nc(N(C)C)nc(OC(=O)N(C)C)c1C
inactive: [1] | [2]

COCc1cnc(C2=NC(C)(C(C)C)C(=O)N2)c(C(=O)O)c1 (stereo unspecified)
inactive: [1] | [2] | [3]

Clc1cccc(C(Cl)(Cl)Cl)n1
inactive: [1]

COc1ccc(-c2ccccc2)cc1NNC(=O)OC(C)C
inactive: [1] | [2]

O=c1n(Cl)c(=O)n(Cl)c(=O)n1Cl
inactive: [1] | [2] | [3]

N#Cc1c(Cl)cccc1Cl
inactive: [1] | [2] | PGR (gene 5241) | [6] | [7] | [13] | [9]

CC1(C)C(C=C(Cl)Cl)C1C(=O)OC(C#N)c1cccc(Oc2ccccc2)c1 (stereo unspecified)
inactive: [1] | [2] | [3] | PGR (gene 5241) | [7]
active: [4] 9.19 µM | [5] 6.48 µM | [14] 12.2 µM

Reference: PubChem BioAssay (EPA / NIEHS)
